The nature of experiment [1]: CCTE_Mundy_HCI_hNP1_Casp3_7: CCTE's Caspase-Glo 3/7 Assay in human neuroprogenitor cells for Apoptosis, Mundy Lab (AID 2284240). In outline: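 Neuroepithelial-lineage stem cells from WA09 embryonic cells were treated with chemicals after 40–44 h of culture. Twenty-four hours later, caspase-3/7 activation was detected luminescently after a 30 min room-temperature reagent step, with DMSO as baseline.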

The nature of experiment [2]: CCTE_Mundy_HCI_hNP1_CellTiter: CCTE's Cell Titer-Glo 2 Assay in human neuroprogenitor cells for Viability, Mundy Lab (AID 2284241; active = hit-call score of the fitted dose curve at least 0.9, where 1 is the maximum;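 for AC50: a hit is a drop in ATP luminescence versus DMSO meaning reduced viability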). In outline:
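Measures ATP content in human neural progenitors derived from WA09 embryonic cells. Read-out at 26.5 hours after dosing, with DMSO serving as the negative control and baseline.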
(Cellular ATP, detected with luciferase, serves as a proxy for viable cell number.)

Experiment [3] can be described thus: CCTE_Mundy_HCI_Cortical_Synap_Neur_Matur_NeuronCount: CCTE's Synaptogenesis and Neurite Maturation Assay in rat cortical cells for Neuron Count, Mundy Lab (AID 2284242; active = hit-call score of the fitted dose curve at least 0.9, where 1 is the maximum;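 for AC50: neuron number from Hoechst nuclei and MAP2 staining by high-content imaging; hits reduce neuron count versus DMSO baseline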). In a few lines: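 Cortical cells from rat are plated, treated with AraC at DIV 5, and exposed to test chemicals with a media change at DIV 7. At DIV 12 they are fixed and immunostained (MAP2, synaptophysin), and imaged neuron counts are compared against DMSO controls.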

Experiment [4] in a line: IUF_NPC2c_oligodendrocyte_migration_120hr: Leibniz Research Institute for Environmental Medicine (IUF) 120-hour Neural Progenitor Cell Migration Assay for Oligodendrocyte Migration (NPC2c) (AID 2284297).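 Note: O4-positive oligodendrocyte migration distance divided by radial glia migration distance.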 In outline:
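Using fetal brain neural progenitor spheres differentiating in N2 medium at 37C, compounds were present for 120 h. Oligodendrocyte migration distance, normalized to radial glia migration, was measured from imaged O4 staining.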

Experiment [5] is described as follows: IUF_NPC2a_radial_glia_migration_120hr: Leibniz Research Institute for Environmental Medicine (IUF) 120-hour Neural Progenitor Cell Migration Assay for Radial Glia Migration (NPC2a) (AID 2284298). In a few lines: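 Exposure of 0.3 mm primary hNPC spheres runs day 0 to 120 h with a half-volume medium change at day 3. Fixed cells get Hoechst staining; high-content analysis of nuclear positions yields radial glia migration distance per well, compared against DMSO controls.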

The nature of experiment [6]: IUF_NPC2b_neuronal_migration_120hr: Leibniz Research Institute for Environmental Medicine (IUF) 120-hour Neural Progenitor Cell Migration Assay for Neuron Migration (NPC2b) (AID 2284300). In outline: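 Fetal human NPC spheres migrate on PDL/laminin during 120 h compound treatment; neuronal migration distance, glia-normalized, scored versus DMSO control.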
Experiment [7] in a line: IUF_NPC3_neuronal_differentiation_120hr: Leibniz Research Institute for Environmental Medicine (IUF) 120-hour Neuronal Differentiation Assay (NPC3) (AID 2284301). In outline:
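Neuronal differentiation of primary human neural progenitors measured by high-content imaging: percent TUBB3+ of Hoechst+ nuclei within migrated area at 120 h, seven-point serial dilution plus solvent control, gain or loss relative to DMSO.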

Experiment [8] in a line: IUF_NPC4_neurite_length_120hr: Leibniz Research Institute for Environmental Medicine (IUF) 120-hour Neuronal Morphology Assay for Neurite Length (NPC4) (AID 2284302). In outline: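 Neurons from differentiating human fetal neural progenitor spheres are scored for average neurite length after five days of compound exposure. Fitting uses DMSO as negative control.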
The nature of experiment [9]: IUF_NPC5_oligodendrocyte_differentiation_120hr: Leibniz Research Institute for Environmental Medicine (IUF) 120-hour Oligodendrocyte Differentiation Assay (NPC5) (AID 2284304; active = hit-call score of the fitted dose curve at least 0.9, where 1 is the maximum;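 note: primary human fetal neural progenitor spheres plated to migrate and differentiate; share of O4-positive cells among Hoechst nuclei found by CNN image analysis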). In outline: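 After plating on poly-D-lysine/laminin, fetal-derived hNPC spheres differentiated for 120 h at 37C in compound-containing N2 medium, refreshed by half on day 3. O4 immunostaining over Hoechst nuclei in the migration zone gave oligodendrocyte percentage relative to DMSO.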

Values joined by “and” are separate entries in the source; they are usually repeats but may differ in a detail not shown here. Equal entries are not always repeated. Results filed as inconclusive are left out. A structure can be active in one record and inactive in another. Active and inactive are the calls of the source. Rule for the calls, unless noted: active = hit-call score of the fitted dose curve at least 0.9, where 1 is the maximum; inactive = score below 0.9.

Usually AC50 stands for the midpoint of the concentration-response curve, whichever way the signal moves.

As for `CCOP(=S)(Oc1cnc(C(C)(C)C)nc1)OC(C)C` (centres undefined), the results for the half-maximal activity concentration (AC50) in experiment [1] and in experiment [3] were 91.4 µM (active) and 20.1 µM (active), respectively. The result in [1], in experiment [2], in experiment [3], in experiment [4], in [5] and in experiment [6] was inactive. In addition, the call in experiment [7], in experiment [8] and in experiment [9] was inactive.

In the case of `C=C(C)[C@H]1Cc2c(ccc3c2O[C@@H]2COc4cc(OC)c(OC)cc4[C@@H]2C3=O)O1`, the AC50 in [2] was 0.159 µM (active); in experiment [4], 0.0062 µM (active); in experiment [5], 244 nM (active) and 3.4 nM (active); in [6] it was 0.00958 µM (active); in experiment [7] it was 58 nM (active) and 7.87 nM (active); in experiment [8] it was 224 nM (active) and 10 nM (active). For the same compound, the result in [4] and in [6] was inactive.

Turning to `CCOP(=S)(OCC)Oc1cc(C)nc(C(C)C)n1`, the call in experiment [1], in [3], in experiment [4], in [5], in experiment [6] and in experiment [7] was inactive. In addition, the outcome in [8] and in experiment [9] was inactive.

Take `CCOP(=S)(OCC)OC(Cl)C(Cl)(Cl)Cl` (centres undefined): the half-maximal activity concentration (AC50) in experiment [1] is 50.5 µM (active); in experiment [2], 78.1 µM (active) and 88.7 µM (active); in experiment [3], 21.8 µM (active); in experiment [5] it was 22.8 µM (active). The result in [1], in [3], in [4], in experiment [6], in experiment [7] and in experiment [8] was inactive. Further, the call in experiment [9] was inactive.

Take `COP(=O)(NC(C)=O)SC` (centres undefined): the call in [1], in experiment [2], in experiment [3], in [4], in experiment [5] and in experiment [6] was inactive. Moreover, the compound was classed as inactive in [7], in experiment [8] and in experiment [9].

Consider `CON=C(C(=O)OC)c1ccccc1CON=C(C)c1cccc(C(F)(F)F)c1`, for which the AC50 in [1] is 50 µM (active); in [2], 50 µM (active); in [3], 0.293 µM (active); in experiment [4], 71.2 µM (active); in experiment [5], 11.8 µM (active); in experiment [7] it was 1.06 µM (active). Moreover, the half-maximal activity concentration (AC50) in experiment [8] is 24.7 µM (active); in [9], 7.95 µM (active). Besides, in [6], the compound was called inactive.

Take `CCOP(=S)(OCC)Oc1ccc2c(C)c(Cl)c(=O)oc2c1`: the AC50 in experiment [1] is 73.8 µM (active); in [2], 38.6 µM (active). Moreover, in experiment [3], the result was inactive.

The record behind these values is PubChem BioAssay (EPA / NIEHS).
